This passage reports EC50 results from PubChem BioAssay AID682 (University of Pittsburgh Molecular Library Screening Center, 2007).

Some of the results follow. A number with no mark means an inactive call. Rule as the data show it: active = EC50 below about 30 µM; inactive = the rest.

The experiment can be described thus: redox cycling H2O2 generation, 0.5 mM DTT, dose response, artefact control, biochemical, Cdc25B catalytic domain (AID 682). The settings on record: cell-free redox cycling H2O2 generation.

A word on the EC50: it is the concentration needed to bring the measured effect to its halfway point.

With `c1ccc(CSc2nnc(-c3ccco3)c(-c3ccco3)n2)cc1`, the EC50 is above 50 µM.

Consider `COc1cccc2c(C)c(C(=O)O)[nH]c12`, for which the EC50 is above 50 µM.
